# Activity calls are given as the source filed them.
# What was measured:
# [1] = test system: Human papillomavirus type 1a protein E7 (residues 44-93); test: HPV1a E7 fragment binders on microarrays, primary screen, biochemical, small-molecule microarray, residues 44-93, 635 nm fluorescence (AID 1108); details: small-molecule microarray binding, fluorescence 635 nm; higher = more signal;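 further: E7 fragment applied at 1 µg/mL in TBST for 1 h at 4 C; score combines spot fluorescence with its signal to noise ratio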
# [2] = modulators of HCV replicon luciferase signal, primary screen, HCV replication inhibitor project, Huh7 cells, luciferase reporter (AID 1109); details: 48 h, higher = more signal;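 further: huh7 hepatoma cells harbouring a luciferase neomycin HCV replicon reporter; luciferase luminescence as measure of HCV replicon replication; test concentration not given here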
# [3] = molecular target: Left-right determination factor 2 (Homo sapiens) (UniProt O00292); test: LEFTY2 binders on small-molecule microarrays, primary screen, biochemical, small-molecule microarray, 635 nm fluorescence scan (AID 1110); details: LEFTY2 binding, higher = more signal
# [4] = molecular target: Calmodulin-1 (Homo sapiens) (UniProt P0DP23); test: CALM1 binders on microarrays, EGTA buffer, profiling panel, biochemical, small-molecule microarray, Cy5-labelled CALM1 (AID 1111); details: Cy5-CALM1 binding fluorescence, higher = more signal;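 further: labelled calmodulin applied in Tris saline Tween buffer holding calcium plus EGTA and DTT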
# [5] = molecular target: Calmodulin-1 (Homo sapiens) (UniProt P0DP23); test: calcium-bound CALM1 binders on microarrays, profiling panel, artefact control for SMM control-protein annotation, biochemical, small-molecule microarray, Cy5-labelled CALM1, plus calcium (AID 1112); details: Cy5-CALM1 binding fluorescence, higher = more signal;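 further: score merges spot fluorescence with signal to noise from triplicate slides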
# [6] = small-molecule microarray binders of probe aWnt5a, primary screen, biochemical, biotinylated probe, 635/667 nm fluorescence (AID 1113); details: higher = more signal;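 further: score merges 667 nm fluorescence intensity with signal-to-noise per printed feature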
# [7] = small-molecule microarray binders of probe aShh, primary screen, biochemical, biotinylated probe, 635/667 nm fluorescence (AID 1114); details: higher = more signal;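 further: probe is biotin-labelled aShh protein from a stem cell growth factor screen; measures binding of labelled protein to compounds printed on the slide; score merges feature fluorescence at 667 nm with signal-to-noise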
# [8] = small-molecule microarray binders of probe aNog, primary screen, biochemical, biotinylated probe, 635/667 nm fluorescence (AID 1115); details: higher = more signal;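 further: probe is biotinylated aNog protein used at 0.15 µg/mL for 1 h at 4 C; z-score combines 667 nm fluorescence of each spot with its signal to noise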
# [9] = molecular target: Torsin-1A-interacting protein 1 (Homo sapiens) (UniProt Q5JTV8); test: LAP1 binders from COS7 cell lysate, primary screen, small-molecule microarray, 635/667 nm fluorescence (AID 1116); details: COS7-hLAP1 lysate binding, 635 nm fluorescence, higher = more signal
# [10] = molecular target: Alpha-bungarotoxin (Bungarus multicinctus) (UniProt P60615); test: alpha-bungarotoxin binders on microarray, profiling panel, artefact control for SMM control protein annotation, biochemical, small-molecule microarray, Alexa647 label, 635/667 nm fluorescence (AID 1117); details: alpha-BTX-A647 binding fluorescence, higher = more signal
# Albumin (Bos taurus) = Albumin (Bos taurus) (UniProt P02769); test: bovine serum albumin binders on microarray, profiling panel, artefact control for SMM control protein annotation, biochemical, small-molecule microarray, Alexa647 label, 635/667 nm fluorescence (AID 1118); details: BSA-A647 binding, fluorescence 635 nm, higher = more signal;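 further: score merges 667 nm emission intensity and signal-to-noise per printed compound spot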
# [11] = small-molecule microarray binders of probe aXIP, primary screen, biochemical, NeuroSMM set, 635/667 nm fluorescence (AID 1119); details: higher = more signal, called active from +8 up or from −8 down;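 further: probe is the protein aXip251-270 applied at 1 µg/mL to compound-printed slides; binding of probe to printed compounds measured as 667 nm fluorescence plus signal to noise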
# [12] = small-molecule binders of probe aNOTCH3, primary screen, biochemical, small-molecule microarray, 635/667 nm fluorescence (AID 1120); details: higher = more signal;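 further: probe is a biotin-tagged antibody raised against NOTCH3 rather than NOTCH3 protein; score merges spot fluorescence near 667 nm with spot signal to noise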
# [13] = small-molecule binders of probe aNOTCH2, primary screen, biochemical, small-molecule microarray, 635/667 nm fluorescence (AID 1121); details: higher = more signal;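 further: score merges feature fluorescence read at 667 nm with its signal to noise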
# [14] = molecular target: Carbonic anhydrase 2 (Homo sapiens) (UniProt P00918); test: CAII small-molecule binders, profiling panel, biochemical, small-molecule microarray, Alexa647-labelled CAII (AID 1122); details: CAII-A647 binding fluorescence, higher = more signal
# [15] = COS7 lysate on small-molecule microarray, probe aHis, 635 nm (AID 1123); details: COS7 cell lysate, fluorescence, higher = more signal;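 further: z-score combines 667nm fluorescence intensity with signal-to-noise per printed compound spot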
# [16] = compound binding in COS7 lysate, probe aLAP1, primary screen, cell lysate, small-molecule microarray (AID 1124); details: probe aLAP1, fluorescence, higher = more signal;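 further: lysate comes from COS7 cells expressing LAP1 and is applied at 0.3 µg/mL; score merges spot fluorescence near 667 nm with signal-to-noise over triplicate slides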
# Sam68 (KHDRBS1) = test: Sam68 small-molecule binders, primary screen, biochemical, small-molecule microarray, 635 nm fluorescence (AID 1125); details: small-molecule microarray binding, higher = more signal;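 further: score merges 667 nm channel intensity with signal to noise over triplicate slides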
# [17] = test system: Chordin-like protein 2 (CHRDL2); test: CHRDL2 small-molecule binders, primary screen, biochemical, small-molecule microarray, 635 nm fluorescence (AID 1126); details: small-molecule microarray binding, fluorescence 635 nm; higher = more signal;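 further: printed compound slides probed with Chrdl2 protein at 4 µg/mL for 1 h at 4 C; score merges 667 nm emission intensity with signal to noise over three replicate slides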
# [18] = molecular target: Concanavalin-A (Canavalia ensiformis) (UniProt P02866); test: ConA small-molecule binders, primary screen, artefact control for SMM control protein annotation, biochemical, small-molecule microarray, Alexa647 label, 635 nm (AID 1127); details: ConA-A647 binding fluorescence, higher = more signal;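 further: z combines 667 nm emission intensity with signal-to-noise across three replicate slides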
# Concanavalin-A (Canavalia ensiformis), sequence (P02866 whole entry, looked up): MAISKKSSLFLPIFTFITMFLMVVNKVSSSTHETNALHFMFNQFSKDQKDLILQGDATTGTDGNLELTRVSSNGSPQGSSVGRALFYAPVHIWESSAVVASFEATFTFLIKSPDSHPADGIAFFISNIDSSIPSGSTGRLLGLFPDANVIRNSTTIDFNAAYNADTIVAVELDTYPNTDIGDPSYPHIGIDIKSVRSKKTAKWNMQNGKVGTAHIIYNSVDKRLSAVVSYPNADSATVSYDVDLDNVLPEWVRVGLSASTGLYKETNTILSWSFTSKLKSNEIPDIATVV
# Albumin (Bos taurus), sequence (P02769 whole entry, looked up): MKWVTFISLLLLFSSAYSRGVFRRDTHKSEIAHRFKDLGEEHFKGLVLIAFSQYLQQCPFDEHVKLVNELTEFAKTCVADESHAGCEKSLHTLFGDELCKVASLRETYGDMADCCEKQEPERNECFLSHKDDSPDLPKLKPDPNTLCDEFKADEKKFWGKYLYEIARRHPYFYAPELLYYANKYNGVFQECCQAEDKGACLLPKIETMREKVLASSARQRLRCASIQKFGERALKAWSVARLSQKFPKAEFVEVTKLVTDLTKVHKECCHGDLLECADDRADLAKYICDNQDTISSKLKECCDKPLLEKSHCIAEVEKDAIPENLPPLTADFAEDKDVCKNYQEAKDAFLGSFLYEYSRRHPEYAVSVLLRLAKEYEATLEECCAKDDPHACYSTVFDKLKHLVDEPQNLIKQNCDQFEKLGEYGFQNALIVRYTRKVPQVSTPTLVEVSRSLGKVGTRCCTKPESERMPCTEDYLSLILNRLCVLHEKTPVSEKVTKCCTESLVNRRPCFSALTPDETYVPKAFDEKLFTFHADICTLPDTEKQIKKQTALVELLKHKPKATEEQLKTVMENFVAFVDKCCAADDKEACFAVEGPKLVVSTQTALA
# Torsin-1A-interacting protein 1 (Homo sapiens), sequence (Q5JTV8 whole entry, looked up): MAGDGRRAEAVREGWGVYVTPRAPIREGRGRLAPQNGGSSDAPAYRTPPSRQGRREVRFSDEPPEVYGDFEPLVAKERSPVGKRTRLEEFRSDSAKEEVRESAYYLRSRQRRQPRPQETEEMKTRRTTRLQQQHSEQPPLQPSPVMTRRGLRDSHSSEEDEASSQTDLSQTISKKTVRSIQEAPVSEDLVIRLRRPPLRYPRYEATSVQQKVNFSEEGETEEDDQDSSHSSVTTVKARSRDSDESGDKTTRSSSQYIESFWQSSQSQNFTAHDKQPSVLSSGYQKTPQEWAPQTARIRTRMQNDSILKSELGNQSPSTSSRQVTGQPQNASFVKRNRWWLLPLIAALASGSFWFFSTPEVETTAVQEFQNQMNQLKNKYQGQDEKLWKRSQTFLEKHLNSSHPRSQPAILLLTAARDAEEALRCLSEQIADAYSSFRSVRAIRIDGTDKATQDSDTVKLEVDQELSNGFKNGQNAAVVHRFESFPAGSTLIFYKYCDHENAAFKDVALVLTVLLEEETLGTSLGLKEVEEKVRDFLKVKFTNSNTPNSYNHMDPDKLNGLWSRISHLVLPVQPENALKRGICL
# Left-right determination factor 2 (Homo sapiens), sequence (O00292 whole entry, looked up): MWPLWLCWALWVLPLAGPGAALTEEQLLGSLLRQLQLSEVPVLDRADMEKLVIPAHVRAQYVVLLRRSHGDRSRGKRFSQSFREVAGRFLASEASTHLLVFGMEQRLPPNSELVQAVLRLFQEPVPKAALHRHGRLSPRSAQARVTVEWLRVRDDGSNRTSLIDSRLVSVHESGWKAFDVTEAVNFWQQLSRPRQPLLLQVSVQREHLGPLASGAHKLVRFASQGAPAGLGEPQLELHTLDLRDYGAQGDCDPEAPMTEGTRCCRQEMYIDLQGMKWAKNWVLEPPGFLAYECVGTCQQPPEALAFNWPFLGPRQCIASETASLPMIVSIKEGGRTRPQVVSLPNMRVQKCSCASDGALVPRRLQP
# Alpha-bungarotoxin (Bungarus multicinctus), sequence (P60615 whole entry, looked up): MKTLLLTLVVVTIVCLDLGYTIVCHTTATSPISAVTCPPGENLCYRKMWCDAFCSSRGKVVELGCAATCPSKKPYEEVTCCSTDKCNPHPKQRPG
Compound,composite z-score [1],z-score [2],composite z-score [3],composite z-score [4],composite z-score [5],composite z-score [6],composite z-score [7],composite z-score [8],composite z-score [9],composite z-score [10],composite z-score (Albumin (Bos taurus)),composite Z-score [11],composite z-score [12],composite z-score [13],composite z-score [14],composite z-score [15],composite z-score [16],composite z-score (Sam68 (KHDRBS1)),composite z-score [17],composite z-score [18]
O=C1[C@H]2[C@H]3[C@H](O)[C@H](O)CC(=NOCc4ccccc4)[C@@H]3CC[C@H]2C(=O)N1Cc1ccc2c(c1)OCO2,0.0666,-0.276,0.517,-0.206,-0.211,-0.091,-0.154,-0.23,0.366,0.576,0.0462,0.0289 (inactive),0.0306,-0.0131,0.618,-0.0974,-0.0389,-0.0391,0.124,-0.0139
CON=C1[C@H]2CCn3c(=O)n(-c4ccccc4)c(=O)n3[C@H]2[C@H](O)[C@@H]2O[C@H]12,0.548,-2.1,0.661,-0.345,-0.536,-0.0445,-0.138,-0.158,-0.501,0.269,0.103,0.119 (inactive),-0.0006,-0.121,0.0479,-0.364,0.0879,0.689,0.501,0.217
CON=C(C)CCC(=O)OC[C@H]1O[C@H](c2ccccc2)C=C[C@@H]1Oc1ccc(OC)cc1,-0.65,0.275,0.353,-0.515,-0.724,0.0257,-0.0769,-0.148,0.474,-0.0686,0.443,-0.222 (inactive),-0.0687,-0.146,-0.185,-0.0845,0.2,-0.209,0.406,0.0078
CC1O[C@H]2C3=C(C(=O)[C@@H]4O[C@@H]4[C@H]3O)[C@@H]1C1[C@@H](C)OC=C3[C@H](O)C4O[C@@H]4C(=NOCc4ccccc4)[C@]312 (stereo not given in full),-0.768,-3.71,0.18,-0.472,-0.177,-0.0519,0.225,-0.347,-0.192,-0.725,-0.26,0.0463 (inactive),-0.125,-0.14,-0.279,0.355,-0.136,-0.221,0.0959,-0.207
C#CCCCON=C1[C@H]2CCn3c(=O)n(C)c(=O)n3[C@H]2[C@H](O)[C@@H]2O[C@H]12,0.371,0.818,0.503,-0.266,-0.792,-0.0486,0.0723,0.0762,0.35,0.0727,-0.213,-0.496 (inactive),-0.0304,-0.169,-0.053,0.0971,0.723,0.406,0.833,0.543

# — PubChem BioAssay
